# Screening data: PubChem BioAssay, National Center for Advancing Translational Sciences (NCATS)
# In the library only some 21% were active in any assay of this set; here they are far more common.
# Shiga toxin inh – A qHTS for Small Molecule Inhibitors of Shiga Toxin | AID 2315, 2010 | Vero cells, Shiga toxin protein synthesis inhibition reporter | inhibition, % at 38.7 µM | 9.2% of 290,000 active; in the data active = inhibition mostly above about 28%, no sharp cut-off; inactive = mostly below about 43%
# NS1 function inh – qHTS Assay for Inhibitors of Influenza NS1 Protein Function | Potency, µM (series often up to 46.1 µM) | 0.4% of 270,000 active | AID 2326, 2010; calls by dose curve; note: actives are rising curves; nearly all actives have a fitted effect of over 50% in size
#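 Read-out: OD600 growth recovery of NS1-expressing budding yeast. Cells grown overnight at 30C in -URA glucose medium, washed, resuspended and diluted 1:100 in 2% galactose assay medium, pH 6.0. Same strain lacking NS1 served as positive control.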
# Cycloheximide cs – Cycloheximide Counterscreen for Small Molecule Inhibitors of Shiga Toxin. cell reporter, cycloheximide protein synthesis inhibition counterscreen. max response, %. 12% of 300,000 active. AID 2314, 2010; in the data active = max response mostly above about 13%, no sharp cut-off; inactive = mostly below about 14%; note: read at 38.3 µM for the half of the compounds with a filed dose
# SARS PLP yeast – qHTS of Yeast-based Assay for SARS-CoV PLP; 0.19% of 330,000 active; S. cerevisiae expressing SARS-CoV PLpro, growth rescue; AID 485353, 2010; Potency, µM (highest dose often 32.9 µM), actives largely listed as activators; calls by dose curve; note: nearly all actives have a fitted effect of over 55% in size
# Pf growth 96h – Primary qHTS for delayed death inhibitors of the malarial parasite plastid, 96 hour incubation | P. falciparum luciferase reporter growth, 96 h | Potency, µM (highest dose often 28.7 µM), usual class: inhibitors | 6.9% of 320,000 active | AID 504834, 2011
#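 Readout is luminescence from an integrated firefly luciferase in P. falciparum. Red cells, 2% hematocrit and 0.05% parasitemia final, were cultured with compound through two parasite generations (96 hours) at 37 C, 5% CO2.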
# Pf growth 48h – Primary qHTS for delayed death inhibitors of the malarial parasite plastid, 48 hour incubation; P. falciparum luciferase growth in erythrocytes, 48 h; AID 504832, 2011; Potency, µM (top dose mostly 28.7 µM), actives largely listed as inhibitors; 5.9% of 310,000 active
#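 Cell-based growth assay: transgenic P. falciparum expressing firefly luciferase, cultured in red cells within RPMI 1640 containing 0.5% w/v Albumax, 24 mM bicarbonate and gentamycin. A drop in luciferase activity indicates inhibition.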
# A number is an active result; i = inactive; ? = inconclusive; nt = no result given; [ ] = remark or other dose. Unless noted, calls come from the whole dose curve; as a rule, active = well fitted inhibition curve with a large enough effect; inconclusive = small, poorly fitted or top-dose-only effect, or another doubt; inactive = no such curve, though single readings can be large or run the other way.
SMILES,Shiga toxin inh,NS1 function inh,Cycloheximide cs,SARS PLP yeast,Pf growth 96h,Pf growth 48h
CCOc1ccccc1N1CCN(S(=O)(=O)c2cc(C)ccc2OC)CC1,63.8,i,51.3,i,?,i
O=C(Nc1cccc(-c2nc3ccccc3s2)c1)c1cccs1,i,i,i,i,?,i
COCCn1c(=NC(=O)CSCC(=O)N2CCOCC2)sc2cc(C)ccc21,i,i,i,i,i,i
O=C(Cn1cccn1)N1CCCC(N2CCN(c3ccccc3F)CC2)C1 (stereo not given),i,i,i,i,3.7µM,i
Cc1nc(NC(=O)CN2CCOCC2)sc1-c1ccccc1,i,i,26.4,i,i,i
Cc1ccccc1-c1nc2c(s1)CCc1onc(-c3ccc(Cl)cc3)c1-2,nt,nt,nt,i,i,i
Cc1cc(C(=O)OCC(=O)Nc2c(F)cccc2F)c(C)n1-c1ccccc1,110,i,55,i,i,i
CCc1nnc(NC(=O)c2ccc(S(C)(=O)=O)cc2)s1,i,i,i,i,i,i
COc1ccc(-c2ccnc(-c3ccncc3)n2)cc1,i,i,i,i,?,i
COc1ccccc1C(=O)Nc1nnc(S(=O)(=O)N2CCC(C)CC2)s1,i,i,i,i,?,i
O=C(COc1cccnc1[N+](=O)[O-])Nc1cccc(S(=O)(=O)N2CCOCC2)c1,i,nt,i,i,i,i
COc1ccccc1CNC(=O)C1COc2ccccc2O1 (stereo not given),43,i,30,i,nt,i
COc1cccc(CSc2nnc(-c3ccncc3)n2N)c1,i,i,i,i,i,i
Cc1ccc(C)c(NC(=O)CN(C)C(=O)c2ccc3c(=O)n4c(nc3c2)CCC4)c1,nt,nt,nt,i,i,?
COC(=O)c1ccc(SCC(=O)NCc2ccccc2)c([N+](=O)[O-])c1,i,i,i,i,2.6µM,nt
O=C(Nc1cccc([N+](=O)[O-])c1)c1ccc(-c2ccccc2)cc1,i,i,i,i,?,i
Cc1ccc(C(=O)CSc2nc(-c3ccccc3)cc(=O)[nH]2)cc1,i,i,i,i,i,?
Cc1ccc(NS(=O)(=O)c2cc(C(=O)NCCSc3ccc(C)cc3)ccc2C)cc1,i,i,i,i,11.7µM,?
COc1cc(C)ccc1OCCOCCOc1ccccc1[N+](=O)[O-],i,i,22,?,i,i
CC(=O)c1cn(CCOc2ccc(F)cc2)c2ccccc12,nt,i,12,i,?,?
Cc1ccc(C2=NN(C(=O)c3ccco3)C(O)(C(F)(F)F)C2)cc1 (stereo not given),37.1,i,13.7,i,i,i
Fc1ccc(C2=NN(c3ccccc3)C(c3ccco3)C2)cc1 (stereo not given),i,i,i,i,i,i
Cc1ccc2cc(CN(CC3CCCO3)C(=S)NCc3ccco3)c(=O)[nH]c2c1 (stereo not given),i,i,i,i,i,?
CCCCNC(=O)C(C)N(CCN(C)C)C(=O)CCCN1C(=O)NC(c2ccc([N+](=O)[O-])cc2)C(C(=O)OCc2ccccc2)=C1C (stereo not given),nt,nt,nt,i,nt,nt
Cc1ccc2nc(NCc3ccccc3)[nH]c2c1,90.7,i,34.2,i,1.17µM,?
SMILES,Shiga toxin inh,NS1 function inh,Cycloheximide cs,SARS PLP yeast,Pf growth 96h,Pf growth 48h
CCOC(=O)c1sc(-c2cccs2)nc1C,130,nt,43,i,i,i
COc1cccc(C(=O)O/N=C(\N)c2ccncc2)c1OC,27,i,35,i,i,i
CCOc1ccccc1N1CCN(C2=C(NS(=O)(=O)c3cccs3)C(=O)c3ccccc3C2=O)CC1,i,?,i,i,nt,10µM
COC(C[C@@H]1O[C@@H]1[C@@H](O)COCc1ccccc1)OC,i,i,i,i,i,i
CCc1ccccc1Nc1nc(N)nc(CSCC(=O)c2cc(C)n(C)c2C)n1,i,i,i,i,i,?
Cc1cc(C)c(S(=O)(=O)c2ccccc2)c(=O)[nH]1,i,i,18,i,i,i
O=C(/C=C/c1ccco1)NC(=S)Nc1ccccc1N1CCCC1,i,i,i,i,i,2.62µM
COc1ccc(Cl)cc1NC(=O)CN(C)CC(=O)NC(C)c1ccccc1 (stereo not given),i,i,i,i,i,10µM
Cc1cccc(NC(=O)CCc2ccccc2)c1,i,nt,54,i,i,i
C=CCNC(=S)NNC(=O)c1ccncc1,i,i,i,i,i,i
C/C(=N/Nc1nc(C)cc(C)n1)c1ccc(Br)cc1,nt,i,i,i,i,?
COc1ccc(C2/C=C\CN(S(=O)(=O)c3ccc(C)cc3)C(Cc3ccccc3)C(=O)N2Cc2ccc(F)cc2)cc1 (stereo not given),i,nt,i,nt,nt,nt
Cc1ccccc1-c1noc(-c2ccc(Cl)cc2)n1,i,i,24.0,i,?,i
CC(=O)NCC1CCCN(Cc2cn(-c3ccccc3)nc2-c2ccc3c(c2)OCO3)C1 (stereo not given),i,i,i,i,13µM,i
Cn1nc(C(F)(F)F)c2cc(C(=O)Nc3ccc(C(F)(F)F)cc3)sc21,i,i,i,i,?,6.57µM
Cc1ccc2c(c1)c(C)c(C)n2CC(O)CN1CCOCC1 (stereo not given),i,i,i,i,i,12µM
COc1cc2cc(C(=O)N3CCOCC3)cc(-c3ccc(C)cc3)c2cc1OC,i,i,i,i,8.3µM,?
CCN(c1ccccc1)S(=O)(=O)c1c(C)noc1C,nt,nt,nt,i,i,?
COC(=O)c1cc(-c2ccc(C)cc2)n[nH]1,81.7,i,48.1,i,i,i
COc1ccc(C2=NN(c3nc(-c4ccccc4)c(CC(=O)O)s3)C(c3ccco3)C2)cc1 (stereo not given),48,i,18,i,?,i
CCCc1nnc(NC(=O)CCC(=O)Nc2ccc(Br)cc2)s1,i,i,i,i,i,i
CC(=O)N(CN1C(=O)CCC1=O)c1cccc(Cl)c1,i,i,i,i,i,i
CC(=O)NCCNC(=O)c1ccc(CSc2ccc(Cl)cc2)cc1,94.0,i,37.4,i,i,i
COc1ccccc1N1CCN(C(CNC(=O)C2CCCCC2)c2cccnc2)CC1 (stereo not given),i,i,i,i,?,?
Cc1cc(=O)[nH]c(N/N=C/c2c(C)nn(-c3ccccc3)c2Cl)n1,i,i,i,i,8.28µM,4.65µM
SMILES,Shiga toxin inh,NS1 function inh,Cycloheximide cs,SARS PLP yeast,Pf growth 96h,Pf growth 48h
S=c1cnc2ccccc2[nH]1,i,i,30,i,i,i
COc1ccccc1CNC(=O)C(=O)Nc1ccc(C(=O)N2CCC(C)CC2)cc1,i,i,i,i,?,?
O=C(NCCSCc1c(F)cccc1Cl)c1ccco1,i,i,29,i,i[5.75 µM],?
O=C(NCCCC1CCCC1)C1CCC(=O)N(Cc2cccc(C(F)(F)F)c2)C1 (stereo not given),i,i,i,i,12µM,i
O=C(Nc1ccc2nc(-c3cccs3)[nH]c2c1)c1cccs1,i,i,i,i,nt,i
COc1cc(OC)c(C(=O)OCC(=O)NC2CCCC2)cc1OC,i,i,i,i,i,i
